Test results: PubChem BioAssay
Calls of active or inactive are those of the source.

Assays:
[1] = binders of probe aFSTL3 on microarray, primary screen, stem cell growth factor project, biochemical, small-molecule microarray, fluorescence 635/667 (AID 1064); settings: higher = more signal;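 note: measures binding of the biotinylated anti-FSTL3 antibody to printed compounds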
[2] = binders from COS7 lysate, DM2A8 probe, primary screen, torsin A project, cell lysate, small-molecule microarray, fluorescence 635/667 (AID 1065); settings: higher = more signal, COS7 lysate expressing mutant human TOR1A
[3] = binders of probe aFGF2 on microarray, primary screen, stem cell growth factor project, biochemical, small-molecule microarray, fluorescence 635/667 (AID 1067); settings: higher = more signal;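 note: measures binding of biotinylated aFGF2 protein to printed compounds on slides; z-score merges feature fluorescence and signal-to-noise across triplicate slides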
[4] = binders of probe aFGF10 on microarray, primary screen, stem cell growth factor project, biochemical, small-molecule microarray, fluorescence 635/667 (AID 1071); settings: higher = more signal;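 note: score merges 667 nm spot intensity and signal to noise from triplicate slides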
[5] = target: Neurogenic locus notch homolog protein 2 (Homo sapiens) (UniProt Q04721); assay: Notch2 binders on small-molecule microarrays, primary screen, biochemical, small-molecule microarray, 635 nm fluorescence, stem cell growth factors (AID 1073); settings: Notch2 binding, higher = more signal
[6] = target: Pro-neuregulin-1, membrane-bound isoform (Homo sapiens) (UniProt Q02297); assay: NRG1 binders on small-molecule microarrays, primary screen, psychiatric disease protein project, biochemical, small-molecule microarray, fluorescence 635/667 (AID 1075); settings: NRG1 binding, 635 nm fluorescence, higher = more signal;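 note: score combines 667 nm spot fluorescence with signal to noise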
[7] = test system: Neuregulin-1 EGF-like domain; assay: binders of neuregulin-1 EGF-like domain, primary screen, biochemical, small-molecule microarray, 635 nm fluorescence (AID 1081); settings: small-molecule microarray binding, higher = more signal;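 note: binding of the protein to compounds printed on small-molecule microarray slides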
[8] = FRG1 promoter luciferase signal modulators, primary screen, FRG1 inhibition for FSHD, cell-based, C2C12 myotubes, firefly/Renilla luciferase, luminescence (AID 1084); settings: higher = more signal, called active from +8 up or from −8 down
[9] = binders of probe aFST on microarray, primary screen, stem cell growth factor project, biochemical, small-molecule microarray, fluorescence 635/667 (AID 1086); settings: higher = more signal;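 note: score merges 667 nm fluorescence with signal-to-noise of each printed compound spot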
[10] = binders of probe aHhip on microarray, primary screen, stem cell growth factor project, biochemical, small-molecule microarray, fluorescence 635/667 (AID 1087); settings: higher = more signal;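 note: score merges spot fluorescence at 667nm with spot signal to noise ratio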
[11] = test system: PRMT1 (protein arginine N-methyltransferase 1); assay: PRMT1 binders on small-molecule microarrays, primary screen, biochemical, small-molecule microarray, 635 nm fluorescence (AID 1088); settings: small-molecule microarray binding, higher = more signal;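 note: binding of Prmt1 protein to compounds spotted on small-molecule microarray slides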
[12] = yeast growth modulation, basal conditions, primary screen, YJM789 clinical isolate, OD600, 24 h (AID 1089);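 note: growth of clinical yeast isolate S. cerevisiae YJM 789 seeded 1000 cells per well; test concentration not given here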; settings: S. cerevisiae YJM789 growth, higher = more signal, called active from +8 up or from −8 down
[13] = fission yeast growth modulation, primary screen, strain 972, OD600, 24 h, no modulator (AID 1090);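 note: basal condition with compound alone and no growth modifier present; test concentration not given here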; settings: S. pombe 972 growth, higher = more signal, called active from +8 up or from −8 down
[14] = S. cerevisiae growth modulation with rapamycin, primary screen, strain BY4716, OD600, 96 h (AID 1091); settings: higher = more signal, called active from +8 up or from −8 down; note: test concentration not given here
[15] = target: Torsin-1A-interacting protein 2 (Homo sapiens) (UniProt Q8NFQ8); assay: LULL1 binders on small-molecule microarray, primary screen, cell lysate, human LULL1 lysate, 635/667 nm fluorescence (AID 1092); settings: hLULL1 lysate binding, 635 nm fluorescence, higher = more signal;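 note: probe is lysate of COS7 cells overexpressing human LULL1; score merges per-feature 667 nm fluorescence with signal-to-noise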
[16] = E. coli growth modulation, two-sided OD650, primary screen, E. coli filamentation project, strain DRC41, 24 h (AID 1093); settings: OD650, 24 h, higher = more signal, called active from +8 up or from −8 down;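 note: MC1000 strain lacking acrAB efflux and sulA so SOS filamentation is blocked; test concentration not given here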
[17] = small-molecule microarray binders of probe aLefty2, primary screen, biochemical, biotinylated probe, 635/667 nm fluorescence (AID 1094); settings: higher = more signal;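 note: score merges spot fluorescence near 667 nm with spot signal-to-noise ratio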
[18] = test system: Noggin (protein binding on small-molecule microarray); assay: Noggin binders on small-molecule microarray, primary screen, biochemical, 635/667 nm fluorescence (AID 1095); settings: 635 nm fluorescence, higher = more signal;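 note: score merges 667 nm feature fluorescence with signal to noise over triplicate slides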
[19] = target: Neurogenic locus notch homolog protein 3 (Homo sapiens) (UniProt Q9UM47); assay: NOTCH3 binders on small-molecule microarray, primary screen, biochemical, 635/667 nm fluorescence (AID 1096); settings: NOTCH3 binding, 635 nm fluorescence, higher = more signal
[20] = small-molecule microarray binders of probe aEGFR, primary screen, biochemical, biotinylated probe, 635/667 nm fluorescence (AID 1097); settings: higher = more signal;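 note: probe is a biotinylated anti-EGFR antibody binding compounds printed on slides; score combines fluorescence near 667 nm and signal to noise of each spot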

Chain of Neurogenic locus notch homolog protein 2 (Homo sapiens) (Q04721 whole entry, looked up, canonical isoform): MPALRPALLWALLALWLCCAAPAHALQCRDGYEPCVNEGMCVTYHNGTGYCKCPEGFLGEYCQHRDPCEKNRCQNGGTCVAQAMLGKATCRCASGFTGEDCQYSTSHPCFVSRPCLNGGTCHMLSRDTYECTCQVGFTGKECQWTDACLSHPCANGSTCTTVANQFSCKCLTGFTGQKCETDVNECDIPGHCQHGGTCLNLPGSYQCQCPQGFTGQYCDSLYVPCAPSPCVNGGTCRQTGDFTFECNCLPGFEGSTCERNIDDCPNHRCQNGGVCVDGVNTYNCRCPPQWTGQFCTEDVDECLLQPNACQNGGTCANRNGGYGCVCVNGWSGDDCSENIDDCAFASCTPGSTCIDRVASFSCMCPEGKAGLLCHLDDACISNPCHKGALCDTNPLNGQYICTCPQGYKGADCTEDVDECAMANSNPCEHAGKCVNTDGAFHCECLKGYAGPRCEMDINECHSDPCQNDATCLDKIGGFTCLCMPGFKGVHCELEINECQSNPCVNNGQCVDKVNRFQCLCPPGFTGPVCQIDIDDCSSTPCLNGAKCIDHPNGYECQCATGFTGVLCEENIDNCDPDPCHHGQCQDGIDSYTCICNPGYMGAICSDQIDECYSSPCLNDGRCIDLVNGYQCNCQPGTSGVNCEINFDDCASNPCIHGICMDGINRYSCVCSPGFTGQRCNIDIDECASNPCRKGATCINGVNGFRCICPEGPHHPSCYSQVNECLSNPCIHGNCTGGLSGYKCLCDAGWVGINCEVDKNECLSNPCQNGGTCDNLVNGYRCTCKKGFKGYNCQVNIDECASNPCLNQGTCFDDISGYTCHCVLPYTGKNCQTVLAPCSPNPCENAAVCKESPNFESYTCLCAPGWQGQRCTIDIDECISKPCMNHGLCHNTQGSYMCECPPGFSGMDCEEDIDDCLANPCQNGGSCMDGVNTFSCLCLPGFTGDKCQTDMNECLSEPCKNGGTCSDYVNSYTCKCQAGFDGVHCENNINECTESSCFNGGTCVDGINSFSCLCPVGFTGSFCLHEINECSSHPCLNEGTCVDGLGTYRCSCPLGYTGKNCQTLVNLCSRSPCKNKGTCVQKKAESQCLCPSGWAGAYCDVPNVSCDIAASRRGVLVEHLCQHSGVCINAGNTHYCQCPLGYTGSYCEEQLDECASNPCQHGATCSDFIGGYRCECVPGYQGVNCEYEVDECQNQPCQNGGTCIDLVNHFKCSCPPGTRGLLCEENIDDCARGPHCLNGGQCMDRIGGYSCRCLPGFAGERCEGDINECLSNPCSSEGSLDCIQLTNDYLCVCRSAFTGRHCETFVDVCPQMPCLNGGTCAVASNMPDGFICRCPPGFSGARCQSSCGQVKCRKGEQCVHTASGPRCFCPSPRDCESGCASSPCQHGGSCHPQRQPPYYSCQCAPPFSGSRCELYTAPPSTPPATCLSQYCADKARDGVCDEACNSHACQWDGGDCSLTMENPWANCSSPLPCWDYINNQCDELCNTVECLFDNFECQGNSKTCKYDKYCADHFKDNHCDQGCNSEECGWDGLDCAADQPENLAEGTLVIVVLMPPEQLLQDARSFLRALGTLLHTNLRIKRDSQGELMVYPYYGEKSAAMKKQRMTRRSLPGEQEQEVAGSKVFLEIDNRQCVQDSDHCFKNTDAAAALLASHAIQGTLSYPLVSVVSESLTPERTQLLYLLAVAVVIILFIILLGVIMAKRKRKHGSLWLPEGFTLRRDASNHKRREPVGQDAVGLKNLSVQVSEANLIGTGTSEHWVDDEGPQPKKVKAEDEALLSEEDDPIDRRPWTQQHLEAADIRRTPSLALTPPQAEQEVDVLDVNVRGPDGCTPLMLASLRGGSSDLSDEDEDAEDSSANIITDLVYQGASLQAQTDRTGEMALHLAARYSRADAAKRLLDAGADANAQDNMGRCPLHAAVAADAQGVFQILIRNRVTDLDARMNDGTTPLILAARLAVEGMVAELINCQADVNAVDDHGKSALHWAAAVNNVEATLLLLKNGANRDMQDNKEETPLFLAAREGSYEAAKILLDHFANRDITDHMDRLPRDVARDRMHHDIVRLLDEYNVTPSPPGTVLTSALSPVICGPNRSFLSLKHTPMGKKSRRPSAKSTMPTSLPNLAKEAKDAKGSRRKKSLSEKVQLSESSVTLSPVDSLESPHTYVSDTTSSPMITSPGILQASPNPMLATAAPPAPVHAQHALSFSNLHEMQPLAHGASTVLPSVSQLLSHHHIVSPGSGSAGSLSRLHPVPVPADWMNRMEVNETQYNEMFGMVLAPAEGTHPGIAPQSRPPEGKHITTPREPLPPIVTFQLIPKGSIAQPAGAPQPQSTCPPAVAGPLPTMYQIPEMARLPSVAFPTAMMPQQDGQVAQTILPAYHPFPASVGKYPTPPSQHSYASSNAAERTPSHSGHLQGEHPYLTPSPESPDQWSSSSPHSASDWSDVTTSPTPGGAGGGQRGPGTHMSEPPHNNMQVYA
Chain of Pro-neuregulin-1, membrane-bound isoform (Homo sapiens) (Q02297 whole entry, looked up, the tested form may be a part, canonical isoform): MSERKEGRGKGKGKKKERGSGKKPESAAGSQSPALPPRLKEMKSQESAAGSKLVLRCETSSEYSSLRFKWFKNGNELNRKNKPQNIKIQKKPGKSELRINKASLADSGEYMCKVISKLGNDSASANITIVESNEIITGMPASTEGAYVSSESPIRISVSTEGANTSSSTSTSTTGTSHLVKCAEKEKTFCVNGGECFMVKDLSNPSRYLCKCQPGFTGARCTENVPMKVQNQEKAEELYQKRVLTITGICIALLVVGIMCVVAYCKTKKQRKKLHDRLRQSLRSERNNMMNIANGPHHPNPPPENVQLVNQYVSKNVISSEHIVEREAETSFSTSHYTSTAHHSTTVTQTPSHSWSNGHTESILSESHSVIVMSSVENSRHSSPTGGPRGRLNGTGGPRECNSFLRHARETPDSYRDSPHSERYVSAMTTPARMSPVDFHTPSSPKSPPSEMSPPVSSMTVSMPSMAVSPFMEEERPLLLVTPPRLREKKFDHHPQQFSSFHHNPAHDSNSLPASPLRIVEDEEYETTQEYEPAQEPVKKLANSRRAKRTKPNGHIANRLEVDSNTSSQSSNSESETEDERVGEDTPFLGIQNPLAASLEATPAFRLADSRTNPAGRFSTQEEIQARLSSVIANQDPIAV
Chain of Torsin-1A-interacting protein 2 (Homo sapiens) (Q8NFQ8 whole entry, looked up): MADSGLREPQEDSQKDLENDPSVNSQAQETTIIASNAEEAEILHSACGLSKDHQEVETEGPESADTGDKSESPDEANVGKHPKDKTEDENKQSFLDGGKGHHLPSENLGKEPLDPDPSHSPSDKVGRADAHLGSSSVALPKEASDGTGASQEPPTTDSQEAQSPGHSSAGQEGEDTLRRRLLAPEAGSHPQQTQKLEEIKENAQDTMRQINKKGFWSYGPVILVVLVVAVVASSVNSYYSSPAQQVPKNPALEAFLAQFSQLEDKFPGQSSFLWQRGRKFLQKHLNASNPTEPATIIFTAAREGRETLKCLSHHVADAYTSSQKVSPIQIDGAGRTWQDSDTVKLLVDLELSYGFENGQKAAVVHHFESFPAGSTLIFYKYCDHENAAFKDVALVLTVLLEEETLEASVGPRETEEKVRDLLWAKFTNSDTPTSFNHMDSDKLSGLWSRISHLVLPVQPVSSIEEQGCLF

Row | Compound | composite z-score [1] | composite z-score [2] | composite z-score [3] | composite z-score [4] | composite z-score [5] | composite z-score [6] | composite z-score [7] | z-score [8] | composite z-score [9] | composite z-score [10] | composite z-score [11] | z-score [12] | z-score [13] | z-score [14] | composite z-score [15] | z-score [16] | composite z-score [17] | composite z-score [18] | composite z-score [19] | composite z-score [20]
1 | CO[C@H]1COC(=O)[C@H](C)COC(=O)[C@H](C)NC(=O)CC=C[C@H]1C | -0.874 | 1.28 | -0.145 | 0.37 | 0.127 | -0.575 | 0.887 | -0.592 (inactive) | 0.0261 | 0.124 | 1.34 | -0.301 (inactive) | -0.296 (inactive) | -0.253 (inactive) | 0.449 | 0.828 (inactive) | -0.166 | 1.29 | 0.696 | -0.122
2 | CC(=O)OC[C@H]1O[C@@H](ON=C2[C@H]3CCn4c(=O)n(-c5ccccc5)c(=O)n4[C@H]3[C@H](O)[C@@H]3O[C@H]23)[C@H](OC(C)=O)[C@@H](OC(C)=O)[C@@H]1OC(C)=O | -0.512 | 0.617 | -0.0787 | 0.582 | 0.396 | 0.471 | 0.711 | 0.295 (inactive) | 0.259 | -0.0024 | 1.02 | -0.436 (inactive) | -0.598 (inactive) | 0.083 (inactive) | 1.37 | 0.0967 (inactive) | -0.0409 | 0.349 | 0.785 | -0.0485
3 | CC(=O)OC[C@H]1O[C@H](CC=NOC[C@@H](O)[C@H]2O[C@@H]3OC(C)(C)O[C@@H]3[C@H]2O)C=C[C@@H]1OC(C)=O | -0.373 | -0.487 | 0.138 | 0.416 | 1.04 | 0.758 | 1.13 | -0.008 (inactive) | 0.265 | -0.0844 | 0.739 | 0.561 (inactive) | 1.09 (inactive) | 0.541 (inactive) | 2.25 | 0.72 (inactive) | -0.0708 | 0.441 | 0.492 | -0.0035
4 | Cc1ccc(S(=O)(=O)N[C@@H]2COC(=O)CC=C[C@@H](C)[C@H](NS(=O)(=O)c3ccc(C)cc3)COC(=O)[C@H](C)NC(=O)CC=C[C@H]2C)cc1 | 0.166 | 0.264 | -0.11 | -0.0539 | -1.12 | -0.921 | -0.744 | -0.138 (inactive) | -0.18 | -0.216 | -0.287 | -0.0073 (inactive) | 0.13 (inactive) | 0.147 (inactive) | -0.865 | 0.715 (inactive) | -0.291 | 0.354 | -0.632 | -0.16
5 | O=C1[C@H]2[C@H]3[C@H](O)[C@H](O)CC(=NOC[C@@H](O)COCc4ccco4)[C@@H]3CC[C@H]2C(=O)N1Cc1ccccc1 | -0.645 | 0.389 | -0.171 | -0.0702 | 0.0535 | 0.39 | 1.24 | 0.668 (inactive) | 0.248 | -0.115 | 1.53 | -0.444 (inactive) | -0.801 (inactive) | -1.63 (inactive) | 2.66 | 0.267 (inactive) | -0.166 | 1.04 | 0.841 | 0.0673
6 | CCOC(=O)CCN1C(=O)[C@H]2[C@@H]3C(=CC[C@H]2C1=O)C(=O)[C@H]1O[C@H]1[C@H]3O | -0.128 | -0.42 | -0.137 | -0.199 | -0.582 | -0.426 | 0.503 | -2.91 (inactive) | -0.481 | -0.137 | -0.571 | 0.151 (inactive) | 0.0483 (inactive) | -0.384 (inactive) | -0.0261 | -0.518 (inactive) | -0.27 | -0.861 | -1.75 | -0.122
7 | COC(=O)[C@H](C)NC(=O)CCC1CC(OC(=O)NCc2cccc3ccccc23)CC2(CCCC(COC(=O)NCCc3ccccc3OC)O2)O1 (stereo not given in full) | -0.629 | 0.0902 | -0.076 | 0.612 | 1.24 | 1.15 | 1.21 | 2.21 (inactive) | 0.573 | 0.24 | 1.37 | 0.502 (inactive) | 1.02 (inactive) | 2.03 (inactive) | 2.38 | 0.476 (inactive) | -0.0179 | 1.14 | 0.817 | 0.0066
8 | O=C1[C@H]2[C@H]3[C@H](O)[C@H](O)CC(=NO[C@@H]4O[C@H](CO)[C@@H](O)[C@H](O)[C@H]4O)[C@@H]3CC[C@H]2C(=O)N1C[C@@H]1CCCO1 | -0.603 | -0.038 | -0.0908 | 0.529 | 1.06 | -0.0236 | 0.298 | 0.746 (inactive) | 0.254 | 0.0505 | 1.08 | 0.57 (inactive) | -0.0413 (inactive) | -0.0603 (inactive) | 1.21 | 0.415 (inactive) | -0.0683 | -0.287 | 0.979 | 0.0934
9 | CCC1=NOC(CCC2CC(OC(=O)NCc3cccc4c3OCO4)CC3(CCCC(COC(=O)NCCc4ccc(Cl)cc4)O3)O2)C1 (stereo not given) | -0.281 | 0.0253 | 0.0388 | 0.88 | 0.0241 | 1.44 | 1.12 | 1.24 (inactive) | -0.0353 | -0.0994 | 0.616 | -0.57 (inactive) | 0.232 (inactive) | 0.407 (inactive) | 1.59 | 0.812 (inactive) | -0.186 | 0.379 | -0.165 | -0.125
